This note sets out measurements from PubChem BioAssay (NCI).

About 83,000 compounds went through this panel and 20% of them were active in at least one assay; those are over-represented in the sample as a whole.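 Each cell line was grown in a 96-well plate and treated with one concentration of compound for 48 hours. Values below 10 were considered active.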 Unmarked numbers belong to inactive results. Activity calls are given as the source filed them.

This test has as its system HL-60(TB) leukemia. The test is described as follows: NCI-60 one-dose screen, 48 h (100 = growth as untreated, 0 = no growth, -100 = all killed). The note with it: 10 µM unless noted.
On to `Cc1[nH]n(-c2ccccc2)c(=O)c1C=NC(=S)C(N)=S`, for which the growth is 102%.

`Cc1ccc(C(=O)C(Br)C(Br)c2ccccc2)cc1` (centres undefined): the growth is 45.1%.

As for `COC(=O)c1cc2oc(/C=C3/SC(=S)N(N)C3=O)cc2n1Cc1ccccc1`, the growth was 53.7%.

As for `CCCCCCCCCCCCNC(=O)[C@H]1CSC(c2cc3ccccc3s2)N1` (some centres undefined), the growth was -33.3% (active).

Turning to `COc1cccc(NC(=O)c2cccc(C3CCc4c(cc(OC)c(OC)c4OC)O3)c2)c1` (centres undefined), the growth is 44.2%.

Turning to `COc1ccc(Cl)cc1NC(=O)C(Br)C(Br)C(=O)O` (centres undefined), the growth was 1.26% (active).

Regarding `Cc1cc(NCc2cc(Nc3ccnc4cc(Cl)ccc34)ccc2F)nc(N2CCN(C)CC2)n1`, the growth was -46.6% (active).

Take `COc1cc(/C=C/c2cc(/C=C/c3ccc(O)c(OC)c3)n(-c3c(C)cccc3C)c(=O)n2)ccc1O`: the growth was 6.05% (active).

Take `COc1ccc2nccc(Cl)c2c1`: the growth is 103%.

On to `Cc1cc2c(c(C)c1Cl)C(=O)/C(=C/c1ccc(O)c(O)c1)O2`, for which the growth is 108%.

Regarding `Oc1ccccc1O`, the growth was 55.8%.

On to `Clc1cccc(Cl)c1Nc1ccc2nnc(-c3ccncc3)n2n1`, for which the growth was 88.7%.

As for `CCC(=O)c1cc([N+](=O)[O-])c(Br)s1`, the growth was 34%.

Regarding `O=C(Nc1ccc(-n2ccc3c(NC(=O)c4ccccc4)nccc32)cc1)Nc1ccc(Cl)c(Cl)c1`, the growth is -16.4% (active).

Take `O=Nc1ccc(O)c2ccccc12`: the growth is -3.12% (active).

Take `CC(=O)c1ccc2c(c1)CCN2`: the growth was 106%.

Take `NC(=O)c1cccc(-c2ccccc2N2CCCCC2)c1`: the growth was 95.3%.

Take `O=C1Nc2c(ccc(Cl)c2Cl)/C1=C\c1cc(C(F)(F)F)cc(C(F)(F)F)c1`: the growth is -29.3% (active).

`N#Cc1nc(-c2cccc(Br)c2)cc(-c2ccc(Nc3nc(N4CCCCC4)nc(N4CCCCC4)n3)cc2)c1N`: the growth is -16.4% (active).

For `O=C(/C=C/c1cccc([N+](=O)[O-])c1)c1ccc(O)c(CN2CCN(c3cc4c(cc3F)c(=O)c(C(=O)O)cn4C3CC3)CC2)c1`, the growth was 8.41% (active).

In the case of `CCOc1cccc(-c2nc(N)nc(Nc3ccccc3SSc3ccccc3Nc3nc(N)nc(-c4cccc(OCC)c4)n3)n2)c1`, the growth is 8.5% (active).

Consider `CC1=CC[C@@H]2CC[C@]3(C)[C@H](CC[C@@H]4[C@@]5(C)CCCNC(C)(C)[C@@H]5CC[C@]43C)[C@H]2[C@@H]1C`, for which the growth is 21.7%.

On to `CC(=O)NCC(=O)Nc1ccc(-c2nnc3ccccn23)nc1.CC(=O)NCC(=O)Nc1ccc(-c2nnc3ccccn23)nc1.[Pt+2]`, for which the growth was 109%.

In the case of `O=c1oc2ccccc2cc1-c1csc(N/N=C/c2cc3ccccc3nc2Cl)n1`, the growth was 116%.

For the molecule `CN1CCN(c2nc(-c3cccnc3)nc3sc4c(c23)CCCCCC4)CC1`, the growth was 87.2%.

Consider `COc1cc(-c2csc(NC(=O)Nc3ccc(Cl)c(C(F)(F)F)c3)n2)cc(OC)c1OC`, for which the growth was -6.26% (active).

As to `CS(=O)(=O)c1nsc(N)n1`, the growth was 105%.

With `O=C(Nc1ccc([N+](=O)[O-])cc1)c1cc2ccccc2cc1O`, the growth was -16.7% (active).

Consider `CCN1C(=O)N(CC)C2Nn3c(s/c(=C\c4ccccc4F)c3=O)=NC21` (centres undefined), for which the growth was 7.77% (active).

`COC(=O)c1nc(-c2ccccc2)oc1S(=O)(=O)N(C)CCO`: the growth is -24.6% (active).

Regarding `CCN(CC)CCOc1ccc2ccc(=O)oc2c1`, the growth is 3.42% (active).

Turning to `CCOC(=O)c1ccccc1OC(=O)NNc1ccccc1`, the growth is -7.77% (active).

Consider `O=CNc1ccc2c(c1)Cc1cc([N+](=O)[O-])ccc1-2`, for which the growth was 17.7%.

Take `C[n+]1c(/C=C/c2ccc([N+](=O)[O-])cc2)ccc2ccccc21`: the growth was 99.3%.

As for `CCCCCCC(=O)Nc1ncc(Cc2ccc(C)cc2)s1`, the growth is -18.2% (active).

In the case of `COc1cccc(CC(C)=C(c2ccc(OCCN3CCCCC3)cc2)c2ccc(OCCN3CCCCC3)cc2)c1`, the growth was -57.5% (active).

As to `O=C(CN1CCOCC1)Nc1ccc(Cn2nnc3c2C(=O)c2nnn(Cc4ccc(NC(=O)CN5CCOCC5)cc4)c2C3=O)cc1`, the growth was -39.1% (active).

For `O=C1CC(c2nc3ccccc3s2)CN1C1CCCCC1` (centres undefined), the growth is 91.3%.

In the case of `NC(=O)c1ccc(N=C(N)N=C(N)N)cc1`, the growth was 98.7%.
